Results taken from PubChem BioAssay (Tox21).
Records with an inconclusive call do not appear. Active and inactive are the calls of the source. Unless noted, calls follow the shape of the dose curve; as a rule, active = well fitted curve in the direction sought with a large enough effect in the repeat runs; inconclusive = weak or mixed curves; inactive = no such curve, though single readings can be large; an effect the other way counts as inactive or inconclusive.

Assays:
[1] = qHTS assay to identify small molecule antagonists of the glucocorticoid receptor (GR) signaling pathway - cell viability counter screen (AID 720693); also: nearly all actives have a fitted effect of over 55% in size
[2] = qHTS assay for identifying genotoxic compounds that show differential cytotoxicity against isogenic chicken DT40 cell lines with known DNA damage response pathways - Rev3 mutant cell line (AID 743014); also: nearly all actives have a fitted effect of over 55% in size
[3] = qHTS assay for identifying genotoxic compounds that show differential cytotoxicity against isogenic chicken DT40 cell lines with known DNA damage response pathways - Rad54/Ku70 mutant cell line (AID 743015); also: nearly all actives have a fitted effect of over 60% in size
[4] = qHTS assay to identify small molecule antagonists of the androgen receptor (AR) signaling pathway - cell viability counter screen (AID 743033; also: nearly all actives have a fitted effect of over 45% in size)
[5] = target: Androgen receptor (Homo sapiens) (UniProt P10275); assay: qHTS assay to identify small molecule antagonists of the androgen receptor (AR) signaling pathway (AID 743035; active = well fitted inhibition curve with a large enough effect in the signal ratio in the repeat runs, not every such curve was filed as active; the % refers to the signal ratio)
Chain of Androgen receptor (Homo sapiens) (P10275 whole entry, looked up): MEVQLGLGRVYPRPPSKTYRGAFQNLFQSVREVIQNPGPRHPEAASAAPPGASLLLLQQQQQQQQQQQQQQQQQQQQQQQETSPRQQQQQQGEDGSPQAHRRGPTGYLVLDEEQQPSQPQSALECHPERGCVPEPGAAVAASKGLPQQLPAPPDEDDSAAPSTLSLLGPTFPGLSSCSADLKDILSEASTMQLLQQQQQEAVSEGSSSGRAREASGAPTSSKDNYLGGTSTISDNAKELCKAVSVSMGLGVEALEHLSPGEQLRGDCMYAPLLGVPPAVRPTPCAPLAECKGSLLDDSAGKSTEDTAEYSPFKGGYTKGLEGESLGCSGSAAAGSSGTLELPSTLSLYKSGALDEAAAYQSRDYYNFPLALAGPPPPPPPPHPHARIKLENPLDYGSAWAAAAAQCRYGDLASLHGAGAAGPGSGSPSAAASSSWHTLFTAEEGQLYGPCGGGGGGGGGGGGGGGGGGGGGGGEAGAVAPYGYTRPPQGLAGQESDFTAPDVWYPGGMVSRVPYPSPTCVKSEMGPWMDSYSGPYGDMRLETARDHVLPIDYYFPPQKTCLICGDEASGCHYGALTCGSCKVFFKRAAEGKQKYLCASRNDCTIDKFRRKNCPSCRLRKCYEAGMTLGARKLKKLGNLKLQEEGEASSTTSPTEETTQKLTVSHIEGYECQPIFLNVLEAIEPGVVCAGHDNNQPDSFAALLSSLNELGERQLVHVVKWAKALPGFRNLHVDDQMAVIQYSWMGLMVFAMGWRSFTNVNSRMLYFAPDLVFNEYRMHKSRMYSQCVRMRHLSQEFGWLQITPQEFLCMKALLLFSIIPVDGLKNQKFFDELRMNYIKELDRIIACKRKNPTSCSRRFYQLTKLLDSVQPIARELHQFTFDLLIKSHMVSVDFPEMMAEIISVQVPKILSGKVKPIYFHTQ
Procedure, shortened: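 R1881 agonist challenge of a HEK293 UAS-beta-lactamase AR reporter line in the presence of compound (16 h, 37C); signal taken as FRET fluorescence after 2 h with LiveBLAzer B/G substrate at room temperature.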

[6] = target: Androgen receptor (Homo sapiens) (UniProt P10275); assay: qHTS assay to identify small molecule agonists of the androgen receptor (AR) signaling pathway (AID 743036; active = well fitted activation curve with a large enough effect in the signal ratio in the repeat runs, with a control signal flat, not every such curve was filed as active; the % refers to the signal ratio)
Procedure, shortened: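 Fluorescence from a beta-lactamase FRET substrate served as read-out in AR-UAS-bla GripTite HEK293 cells. Cells were treated with DMSO-dissolved compounds for 16 h at 37C, then with LiveBLAzer B/G substrate for 2 h at room temperature.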

[7] = target: Androgen receptor (Homo sapiens) (UniProt P10275); assay: qHTS assay to identify small molecule agonists of the androgen receptor (AR) signaling pathway using the MDA cell line (AID 743040; also: nearly all actives have a fitted effect of over 20% in size)
Procedure, shortened: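 Cell-based luciferase reporter: MDA-kb2, MMTV promoter (AR + GR response elements). 16 h compound exposure at 37C; ONE-Glo, 30 min RT, luminescence.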

[8] = qHTS assay to identify small molecule antagonists of the androgen receptor (AR) signaling pathway using the MDA cell line - cell viability counter screen (AID 743041; also: nearly all actives have a fitted effect of over 45% in size)
Procedure, shortened: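 In this qHTS counter assay, fluorescence intensity after CellTiter-Fluor addition indicated viability of MDA-kb2 AR-luc cells given compounds and R1881 for 16 h at 37C.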

[9] = target: Androgen receptor (Homo sapiens) (UniProt P10275); assay: qHTS assay to identify small molecule antagonists of the androgen receptor (AR) signaling pathway using the MDA cell line (AID 743042; also: nearly all actives have a fitted effect of over 55% in size)
Procedure, shortened: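 MDA-kb2 cells (human breast carcinoma, stably carrying an MMTV-luciferase reporter responsive to AR and GR) were plated at 3,000 cells/well and preincubated 5 hr at 37C, then given compound plus R1881 agonist for 16 h. ONE-Glo luminescence was read.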

[10] = qHTS assay to identify small molecule antagonists of the thyroid receptor (TR) signaling pathway - cell viability counter screen (AID 743064); also: nearly all actives have a fitted effect of over 50% in size
Procedure, shortened: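 Fluorescence from CellTiter-Fluor, added after 23.5 h exposure at 37 °C, reported viability of GH3.TRE-Luc cells co-treated with compound and 1 nM T3. Measured in the same wells as the luciferase TR readout.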

[11] = qHTS assay to identify small molecule antagonists of the thyroid receptor (TR) signaling pathway (AID 743065); also: series mostly up to about 70 µM; nearly all actives have a fitted effect of over 55% in size
Procedure, shortened: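 GH3.TRE-Luc rat pituitary cells carrying two TR response elements driving luciferase were plated for 4 h, given compound plus 1 nM T3 (final), and incubated 23.5 h at 37 C. ONE-Glo luminescence measured reporter inhibition; CellTiter-Fluor fluorescence tracked cytotoxicity.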

[12] = system: thyroid hormone receptor (rat, GH3 cells); assay: qHTS assay to identify small molecule agonists of the thyroid receptor (TR) signaling pathway (AID 743066; calls by dose curve)
[13] = qHTS assay to identify small molecule antagonists of the estrogen receptor alpha (ER-alpha) signaling pathway - cell viability counter screen (AID 743074; calls by dose curve;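 also: HEK293 cells carrying ER-alpha-UAS-bla reporter stimulated with 17beta-estradiol; nearly all actives have a fitted effect of over 45% in size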)
[14] = qHTS assay to identify small molecule antagonists of the estrogen receptor alpha (ER-alpha) signaling pathway using the BG1 cell line - cell viability counter screen (AID 743081);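 also: compound given together with 17beta-estradiol as the ER stimulus; series mostly up to about 70 µM; nearly all actives have a fitted effect of over 45% in size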
Aromatase (Homo sapiens) = Aromatase (Homo sapiens) (UniProt P11511); assay: qHTS assay to identify aromatase inhibitors (AID 743083)
Chain of Aromatase (Homo sapiens) (P11511 whole entry, looked up): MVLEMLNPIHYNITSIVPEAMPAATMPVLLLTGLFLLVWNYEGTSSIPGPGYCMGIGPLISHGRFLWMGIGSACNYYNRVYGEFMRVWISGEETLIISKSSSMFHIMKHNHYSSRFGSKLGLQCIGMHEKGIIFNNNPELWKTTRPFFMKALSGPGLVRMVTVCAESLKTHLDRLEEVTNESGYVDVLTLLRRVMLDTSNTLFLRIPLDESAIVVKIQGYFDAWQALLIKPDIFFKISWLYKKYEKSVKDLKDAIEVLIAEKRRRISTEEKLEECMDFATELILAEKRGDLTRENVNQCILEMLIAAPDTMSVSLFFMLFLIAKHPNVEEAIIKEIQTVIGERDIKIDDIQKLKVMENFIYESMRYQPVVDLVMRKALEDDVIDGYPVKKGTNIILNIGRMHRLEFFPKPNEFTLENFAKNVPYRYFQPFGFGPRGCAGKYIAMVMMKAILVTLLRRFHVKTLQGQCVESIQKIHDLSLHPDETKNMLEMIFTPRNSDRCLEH

[15] = target: Estrogen receptor (Homo sapiens) (UniProt P03372); assay: qHTS assay to identify small molecule antagonists of the estrogen receptor alpha (ER-alpha) signaling pathway (AID 743069; active = well fitted curve in the direction sought with a large enough effect in the signal ratio in the repeat runs, not every such curve was filed as active; the % refers to the signal ratio)
Chain of Estrogen receptor (Homo sapiens) (P03372 whole entry, looked up): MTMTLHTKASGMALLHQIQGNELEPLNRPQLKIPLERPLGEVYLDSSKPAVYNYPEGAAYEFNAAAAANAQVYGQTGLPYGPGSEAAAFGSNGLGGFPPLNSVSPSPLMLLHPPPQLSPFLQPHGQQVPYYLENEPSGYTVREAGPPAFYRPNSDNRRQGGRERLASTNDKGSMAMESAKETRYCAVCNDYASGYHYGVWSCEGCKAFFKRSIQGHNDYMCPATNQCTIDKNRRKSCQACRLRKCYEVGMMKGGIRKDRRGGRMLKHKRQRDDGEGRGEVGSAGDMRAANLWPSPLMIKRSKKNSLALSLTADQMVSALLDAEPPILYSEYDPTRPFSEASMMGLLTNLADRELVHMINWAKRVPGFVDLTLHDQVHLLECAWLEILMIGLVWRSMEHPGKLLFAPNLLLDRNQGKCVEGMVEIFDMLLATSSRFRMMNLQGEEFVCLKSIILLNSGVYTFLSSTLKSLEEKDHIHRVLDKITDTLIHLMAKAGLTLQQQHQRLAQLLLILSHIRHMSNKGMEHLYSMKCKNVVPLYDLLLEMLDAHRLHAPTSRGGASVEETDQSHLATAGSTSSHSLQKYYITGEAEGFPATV
Procedure, shortened: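 A 17beta-estradiol challenge was applied right after compound transfer to ER-alpha-UAS-bla HEK293 cells previously kept in charcoal-stripped serum. Plates stood 18 hr at 37C and 5% CO2; fluorescence was read following 2 hr FRET substrate loading at room temperature.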

[16] = target: Estrogen receptor (Homo sapiens) (UniProt P03372); assay: qHTS assay to identify small molecule agonists of the estrogen receptor alpha (ER-alpha) signaling pathway (AID 743075; calls by dose curve;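 also: HEK293 GripTite cells with ER-alpha and UAS-driven beta-lactamase reporter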)
[17] = target: Estrogen receptor (Homo sapiens) (UniProt P03372); assay: qHTS assay to identify small molecule agonists of the estrogen receptor alpha (ER-alpha) signaling pathway using the BG1 cell line (AID 743079); also: nearly all actives have a fitted effect of over 20% in size
[18] = qHTS assay to identify small molecule antagonists of the estrogen receptor alpha (ER-alpha) signaling pathway using the BG1 cell line (AID 743080; calls by dose curve;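 also: BG1 cells stimulated with 17beta-estradiol alongside compound; series mostly up to about 70 µM; nearly all actives have a fitted effect of over 25% in size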)
Procedure, shortened: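 BG1-Luc-4E2 cells (endogenous full-length ER-alpha, 4xERE luciferase) hormone-starved 5 days in charcoal-stripped FBS, plated 4,000/well for 24 h, then compound plus 17beta-estradiol for 21.5 h at 37 C; ONE-Glo luminescence read.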

[19] = qHTS assay for identifying genotoxic compounds that show differential cytotoxicity against isogenic chicken DT40 cell lines with known DNA damage response pathways - wild type cell line (AID 743012); also: nearly all actives have a fitted effect of over 60% in size
Procedure, shortened: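 Endpoint: CellTiter-Glo luminescence, 30 min RT. Cells: wild type DT40, 300/well. Exposure: compounds in DMSO, 40 h, 37 C/5% CO2, after ~0.5 h pre-incubation.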
% is scaled to controls: 0 for no effect and ±100 for the full control effect.

O=S(=O)(O)SSS(=O)(=O)O
inactive: Potency [1] | Potency [2] | Potency [3] | outcome [4] | Potency [5] | outcome [6] | outcome [7] | outcome [8] | outcome [9] | Potency [10] | Potency [11] | Potency [12] | Potency [13] | outcome [14] | outcome (Aromatase (Homo sapiens))

Nc1ccnc(=O)[nH]1
inactive: Potency [1] | Potency [2] | Potency [3] | outcome [4] | Potency [5] | outcome [6] | outcome [7] | outcome [8] | outcome [9] | Potency [10] | Potency [11] | Potency [12] | Potency [15] | Potency [13] | Potency [16] | Potency [17] | outcome [18] | outcome [14] | outcome (Aromatase (Homo sapiens))

O=C1OC(=O)c2ccccc21
inactive: Potency [1] | Potency [2] | Potency [3] | outcome [4] | outcome [8] | Potency [10] | Potency [12] | Potency [15] | Potency [13] | Potency [16] | Potency [17] | outcome [18] | outcome [14] | outcome (Aromatase (Homo sapiens))

CCCCOC(=O)C(=O)OCCCC
inactive: Potency [1] | Potency [2] | Potency [3] | outcome [4] | outcome [8] | Potency [11] | Potency [12] | outcome [14] | outcome (Aromatase (Homo sapiens))

CC(=O)c1ccc2c(c1)CCCC2
inactive: Potency [1] | Potency [3] | outcome [4] | outcome [8] | Potency [11] | Potency [12] | Potency [15] | Potency [13] | outcome [18] | outcome [14] | outcome (Aromatase (Homo sapiens))

CC(=O)OC(C(=O)c1ccccc1)c1ccccc1 (stereo not drawn)
inactive: Potency [19] | Potency [2] | Potency [3] | outcome [4] | Potency [5] | outcome [6] | outcome [7] | outcome [8] | outcome [9] | Potency [11] | Potency [12] | Potency [15] | Potency [13] | Potency [16] | outcome [18] | outcome [14] | outcome (Aromatase (Homo sapiens))

C[C@@H]1C[C@H]2[C@@H]3C[C@H](F)C4=CC(=O)C=C[C@]4(C)[C@@]3(F)[C@@H](O)C[C@]2(C)[C@@]1(O)C(=O)CO
inactive: Potency [1] | outcome [8] | Potency [11] | Potency [12] | Potency [13] | outcome [14] | outcome (Aromatase (Homo sapiens))

CNCc1ccccc1
inactive: Potency [19] | Potency [2] | Potency [3] | outcome [4] | outcome [8] | Potency [10] | Potency [12] | Potency [13] | outcome [14] | outcome (Aromatase (Homo sapiens))

CCN(CCO)c1cccc(C)c1
inactive: Potency [1] | outcome [8] | Potency [10] | Potency [13] | Potency [16] | Potency [17] | outcome [18] | outcome [14] | outcome (Aromatase (Homo sapiens))

CCCCCCCCCCCCCCCCI
inactive: Potency [19] | Potency [2] | Potency [3] | outcome [4] | Potency [5] | outcome [6] | outcome [7] | outcome [8] | outcome [9] | Potency [10] | Potency [11] | Potency [12] | Potency [13] | outcome [14] | outcome (Aromatase (Homo sapiens))

CCOC(=O)OCC/C(SC(=O)OCC)=C(\C)N(C=O)Cc1cnc(C)nc1N
inactive: Potency [19] | Potency [2] | Potency [3] | outcome [4] | outcome [8] | Potency [10] | Potency [11] | Potency [12] | outcome (Aromatase (Homo sapiens))

CCNC(=O)NCCCOc1cccc(CN2CCCCC2)c1
inactive: Potency [1] | Potency [3] | outcome [8] | Potency [10] | Potency [11] | Potency [12] | Potency [15] | Potency [16] | Potency [17] | outcome [18] | outcome [14] | outcome (Aromatase (Homo sapiens))

CCCCC(CC)C(=O)OC(C)C (stereo not drawn)
inactive: Potency [19] | Potency [2] | Potency [3] | outcome [4] | outcome [8] | Potency [10] | Potency [12] | Potency [13] | outcome [14] | outcome (Aromatase (Homo sapiens))

CCCCCCCCOC(C)=O
inactive: Potency [1] | Potency [3] | outcome [4] | outcome [8] | Potency [11] | Potency [12] | Potency [15] | Potency [13] | Potency [16] | Potency [17] | outcome [18] | outcome [14] | outcome (Aromatase (Homo sapiens))

C=CCOC(=O)c1ccc(C(=O)OCC=C)c(C(=O)OCC=C)c1
inactive: Potency [1] | outcome [4] | outcome [8] | Potency [11] | Potency [12] | Potency [15] | Potency [16] | Potency [17] | outcome [18] | outcome [14] | outcome (Aromatase (Homo sapiens))

O=CO
inactive: viability change, negative = cytotoxic [1] -3.59% [at 7.04 µM] | activity change, negative = cytotoxicity [4] -5.92% [at 7.04 µM] | viability change, negative = cytotoxic [8] -3.77% [at 8.47 µM] | activity change, negative = cytotoxic [10] -0.961% [at 8.44 µM] | activity, negative = inhibition [11] -3.91% [at 8.44 µM] | activation [12] 0.246% [at 8.08 µM] | activity, negative = cytotoxicity [13] 6.52% [at 6.72 µM] | activity change, negative = cytotoxicity [14] 0.807% [at 8.47 µM] | activity, negative = inhibition (Aromatase (Homo sapiens)) 10.9% [at 8.47 µM]

CCNC(=O)/C=C/c1cccc(Br)c1
inactive: Potency [19] | Potency [2] | Potency [3] | outcome [4] | outcome [7] | outcome [8] | Potency [10] | Potency [13] | outcome [14] | outcome (Aromatase (Homo sapiens))

O=[Si]=O
inactive: Potency [19] | Potency [2] | Potency [3] | outcome [4] | outcome [8] | Potency [10] | Potency [11] | Potency [12] | Potency [15] | Potency [13] | Potency [16] | Potency [17] | outcome [18] | outcome [14] | outcome (Aromatase (Homo sapiens))

Nc1cc(C(=O)O)ccc1Cl
inactive: Potency [1] | Potency [3] | outcome [4] | Potency [5] | outcome [6] | outcome [7] | outcome [8] | outcome [9] | Potency [10] | Potency [11] | Potency [12] | Potency [15] | Potency [13] | Potency [16] | Potency [17] | outcome [18] | outcome [14] | outcome (Aromatase (Homo sapiens))
